Among all 1,300 compounds or so, about 750 (58%) were called active. The list shows a part of the results.

In general, inhibition refers to the relative decrease from the control value, in per cent.

For the test, the target named is Sulfhydryl oxidase 1 (Homo sapiens) (UniProt O00391). Nature of the test: inhibition of human sulfhydryl oxidase QSOX1 – biochemical, ROS-Glo H2O2 luminescence, HTS, primary screen (AID 1347418). The conditions noted are these: recombinant QSOX1, ROS-Glo H2O2 luminescence, at 12.5 µM, stronger effect = higher value; active = any value above zero unless noted.
Sequence of Sulfhydryl oxidase 1 (Homo sapiens) (O00391 whole entry, looked up): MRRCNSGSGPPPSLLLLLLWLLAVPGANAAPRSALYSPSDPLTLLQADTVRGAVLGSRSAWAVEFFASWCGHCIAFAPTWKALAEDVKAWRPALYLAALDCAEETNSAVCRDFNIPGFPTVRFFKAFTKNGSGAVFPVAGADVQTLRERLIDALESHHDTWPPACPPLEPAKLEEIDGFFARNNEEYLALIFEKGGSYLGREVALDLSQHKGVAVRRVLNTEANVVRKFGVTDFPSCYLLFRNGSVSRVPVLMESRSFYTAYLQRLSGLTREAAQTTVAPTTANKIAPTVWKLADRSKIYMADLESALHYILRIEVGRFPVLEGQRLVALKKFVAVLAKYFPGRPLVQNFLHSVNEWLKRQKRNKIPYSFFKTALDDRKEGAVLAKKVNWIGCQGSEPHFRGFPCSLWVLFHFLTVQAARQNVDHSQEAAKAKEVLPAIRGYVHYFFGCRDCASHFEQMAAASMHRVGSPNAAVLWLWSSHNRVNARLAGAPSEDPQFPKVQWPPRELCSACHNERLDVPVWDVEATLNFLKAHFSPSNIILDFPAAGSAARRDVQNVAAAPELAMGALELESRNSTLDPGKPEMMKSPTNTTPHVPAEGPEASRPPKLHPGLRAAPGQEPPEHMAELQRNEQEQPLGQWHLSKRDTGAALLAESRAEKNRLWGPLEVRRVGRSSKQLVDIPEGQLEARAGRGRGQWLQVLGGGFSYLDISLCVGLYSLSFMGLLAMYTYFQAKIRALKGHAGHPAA
`O=C1CC[C@@]2(O)C3Cc4ccc(O)c5c4C2(CCN3CC2CC2)[C@H]1O5` (stereo not given in full): the inhibition is 1.2% [setting not given] (active).

Turning to `NCCc1c[nH]c2ccc(C(N)=O)cc12`, the inhibition is 0.5% (active).

Turning to `N=C(N)c1ccc(CS(=O)(=O)F)cc1`, the inhibition was -0.1% (inactive).

For the compound `CCCCCCC(C)(C)c1ccc([C@@H]2C[C@H](O)CC[C@H]2CCCO)c(O)c1`, the inhibition was 5.1% [setting not given] (active).

On to `NC(N)=Nc1ccc2[nH]c3c(c2c1)C[C@@]1(O)[C@H]2Cc4ccc(O)c5c4[C@@]1(CCN2CC1CC1)[C@H]3O5`, for which the inhibition is 7.1% [setting not given] (active).

As for `CC(N)Cc1c[nH]c2ccc(O)cc12` (stereo not given), the inhibition was 20.8% [setting not given] (active).

For `NC(=O)COc1c(F)cc(SCCNS(=O)(=O)c2ccccc2)cc1F`, the inhibition was 4% (active).

Take `CN1C2CCC1CC(OC(c1ccccc1)c1ccccc1N)C2` (stereo not given): the inhibition was 1.1% (active).

Turning to `CNCCc1c[nH]c2ccc(O)cc12`, the inhibition is 9.6% [setting not given] (active).

As to `COc1ccc(CNC(=O)/C=C/c2ccc3[nH]cc(CCN(C)C)c3c2)cc1`, the inhibition is 1.8% [setting not given] (active).

For `C=CCN1CC[C@]23CCCCC2[C@H]1Cc1ccc(O)cc13` (stereo not given in full), the inhibition is 4.2% [setting not given] (active).

As for `CCCN1CCc2cccc3c2[C@H]1Cc1ccc(O)c(O)c1-3`, the inhibition was 25.2% (active).

Regarding `CC(C)c1cccc(C(C)C)c1O`, the inhibition is 0.9% (active).

In the case of `CCn1cnc2c(Nc3cccc(Cl)c3)nc(N[C@@H]3CCCC[C@@H]3N)nc21`, the inhibition was 0.3% (active).

Take `CC(N)Cc1c[nH]c2ccc(OCc3cccs3)cc12` (stereo not given): the inhibition is 0.1% [setting not given] (active).

Consider `CC[C@@H](CO)NC(=O)[C@@H]1C=C2c3cccc4[nH]cc(c34)C[C@H]2N(C)C1`, for which the inhibition is 6.3% [setting not given] (active).

In the case of `NCC1(CC(=O)O)CCCCC1`, the inhibition is -2.9% [setting not given] (inactive).

In the case of `Cc1ccc(S(=O)(=O)N[C@@H](CCCCN)C(=O)CCl)cc1`, the inhibition is 2.5% (active).

Turning to `NCCCP(=O)(O)O`, the inhibition was 6.4% (active).

With `CC(N)[C@H](O)c1ccc(O)c(O)c1` (stereo not given in full), the inhibition is 10.4% [setting not given] (active).

Turning to `CN1CCc2cc(O)cc3c2[C@H]1Cc1ccc(O)c(O)c1-3`, the inhibition is 25.4% (active).

For `OC1CCCCC1N1CCC(c2ccccc2)CC1` (stereo not given), the inhibition was -0.9% [setting not given] (inactive).

Regarding `CN1CC[C@@]2(C)c3cc(OC(=O)Nc4ccccc4)ccc3N(C)[C@@H]12`, the inhibition is 8.3% (active).

With `CC12CCC3C(CCC4=C(O)C(=O)CCC43C)C1CCC2=O` (stereo not given), the inhibition is 0.2% [setting not given] (active).

For `C/C=C(/C)C(=O)O[C@H]1C(C)=C2[C@H]([C@@H]1OC(=O)CCCCCCC)[C@@](C)(OC(C)=O)C[C@H](OC(=O)CCC)[C@@]1(O)[C@H]2OC(=O)[C@@]1(C)O`, the inhibition is -0.7% (inactive).

In the case of `NC(C(=O)O)c1cc(=O)[nH]o1` (stereo not given), the inhibition was -2.4% (inactive).

Take `C[C@H](Cc1ccc2c(c1)OC(C(=O)O)(C(=O)O)O2)NC[C@H](O)c1cccc(Cl)c1`: the inhibition was -1.8% (inactive).

Take `Cc1c2ccncc2c(C)c2c1[nH]c1ccccc12`: the inhibition was 29% [setting not given] (active).

`NC(=O)c1cc(N2CC2)c([N+](=O)[O-])cc1[N+](=O)[O-]`: the inhibition was -2.6% (inactive).

Take `CC(C)(C)c1cc(C=C(C#N)C#N)cc(C(C)(C)C)c1O`: the inhibition was 27.7% (active).

In the case of `c1ccc(C2(c3ccccc3)CC2C2=NCCN2)cc1` (stereo not given), the inhibition was -0.8% (inactive).

Turning to `Cc1[nH]c2ccc(O)cc2c1CCN`, the inhibition was 16.3% [setting not given] (active).

With `CC(=O)NBr`, the inhibition was -4.9% (inactive).

As for `CC(C)NC(C)Cc1ccc(I)cc1` (stereo not given), the inhibition is 5.2% [setting not given] (active).

On to `Cc1cc([C@@H]2CCCN2C)on1`, for which the inhibition is 4.2% (active).

Consider `COc1ccc2c(c1)[C@@]13CCCC[C@H]1[C@@H](C2)NCC3`, for which the inhibition was 1.4% [setting not given] (active).

For the compound `CC(=O)OCC1=C(C(=O)O)N2C(=O)[C@@H](NC(=O)CCC[C@@H](N)C(=O)O)[C@H]2SC1`, the inhibition is -4.2% (inactive).

In the case of `CC[C@@H](C(N)=O)N1CCCC1=O`, the inhibition was -2.6% [setting not given] (inactive).

Turning to `NCCc1ccc(O)cc1`, the inhibition was -0.2% [setting not given] (inactive).

As to `Ic1ccccc1CNC1C2CCN(CC2)C1C(c1ccccc1)c1ccccc1` (stereo not given), the inhibition is -6.2% (inactive).

For `CN1C[C@H](CNC(=O)OCc2ccccc2)C[C@@H]2c3cccc4c3c(cn4C)C[C@H]21`, the inhibition is 10.7% [setting not given] (active).

In the case of `COc1ccc(OC)c(C(O)C(C)N)c1` (stereo not given), the inhibition is -1.4% [setting not given] (inactive).

Turning to `NC(=O)CN1CCCC1=O`, the inhibition was 2.9% [setting not given] (active).

Regarding `NNC(=O)c1ccc(O)cc1`, the inhibition was -1% (inactive).

Regarding `NC(CP(=O)(O)O)C(=O)O` (stereo not given), the inhibition is 2.8% (active).

Regarding `CC[C@@]1(O)C(=O)OCc2c1cc1n(c2=O)Cc2cc3ccccc3nc2-1`, the inhibition was 6.2% [setting not given] (active).

Consider `Clc1cc(I)cc(Cl)c1NC1=NCCN1`, for which the inhibition was -4.1% (inactive).

`c1ccc(C2CC2)c(OCC2=NCCN2)c1`: the inhibition was -2% (inactive).

In the case of `O=c1[nH]c2ccccc2n1C1CCN(CCCC(c2ccc(F)cc2)c2ccc(F)cc2)CC1`, the inhibition is 4.6% [setting not given] (active).

For `N#CC(=Cc1ccc(O)c(O)c1)C(N)=S`, the inhibition was 26.9% (active).

Turning to `NC1CCc2cc(O)c(O)cc2C1` (stereo not given), the inhibition was 12.7% (active).

For `NC(=O)CN1CC(O)CC1=O` (stereo not given), the inhibition was 1.1% [setting not given] (active).

Take `CNCC(O)c1ccc(O)cc1` (stereo not given): the inhibition is 2.1% [setting not given] (active).

For the compound `COC[C@H]1OC(=O)c2coc3c2[C@@]1(C)C1=C(C3=O)C2CCC(=O)[C@@]2(C)C[C@H]1OC(C)=O` (stereo not given in full), the inhibition is 6% (active).

For the compound `CCC1(c2ccc(N)cc2)CCC(=O)NC1=O` (stereo not given), the inhibition is -0.8% [setting not given] (inactive).

For the compound `C=CCN1C[C@@H](C)N([C@H](c2ccc(C(=O)N(CC)CC)cc2)c2cccc(OC)c2)C[C@@H]1C`, the inhibition was -4.2% (inactive).

As to `CCCN(CCC)[C@@H]1CCc2cccc(O)c2C1`, the inhibition is 3.9% (active).

Turning to `N[C@@]1(C(=O)O)CC[C@@H](C(=O)O)C1`, the inhibition is -1.7% (inactive).

Regarding `N#CC(C#N)=Cc1ccc(O)c(O)c1`, the inhibition was 31.5% (active).

Take `C#CCN[C@H](C)Cc1ccccc1`: the inhibition is 4.3% [setting not given] (active).
